Source: PubChem BioAssay (Tox21)
Results filed as inconclusive are left out. Where a call stands in place of a potency, no number is given. Activity calls are given as the source filed them. Calls follow the shape of the full dose curve.

Target: Beta-2 adrenergic receptor (Homo sapiens) (UniProt P07550)
Assay: Adrenergic beta2 receptor (ADRB2) small molecule agonists, cell-based qHTS assay (AID 1963593)
Procedure, shortened: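 CHO cells stably over-expressing ADRB2 were plated overnight at 37C, then dosed with compounds plus a stimulation mix containing 100uM IBMX and 25uM Ro-20-1724 for 0.5hr at room temperature. cAMP was measured by HTRF competition, 1hr.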
Potency is read from the fitted curve at half-maximal effect.

Chain of Beta-2 adrenergic receptor (Homo sapiens) (P07550 whole entry, looked up): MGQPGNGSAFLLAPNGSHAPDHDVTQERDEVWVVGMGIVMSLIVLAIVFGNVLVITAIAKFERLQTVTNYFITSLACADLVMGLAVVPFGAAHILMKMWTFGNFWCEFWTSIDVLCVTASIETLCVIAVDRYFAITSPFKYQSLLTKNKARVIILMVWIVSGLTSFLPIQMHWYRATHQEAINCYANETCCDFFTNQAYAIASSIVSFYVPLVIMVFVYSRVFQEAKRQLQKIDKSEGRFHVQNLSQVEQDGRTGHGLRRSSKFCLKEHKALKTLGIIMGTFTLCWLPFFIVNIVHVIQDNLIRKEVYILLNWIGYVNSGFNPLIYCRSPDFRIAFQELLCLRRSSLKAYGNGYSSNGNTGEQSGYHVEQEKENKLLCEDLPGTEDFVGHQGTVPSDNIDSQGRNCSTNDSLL

How did the Potency turn out when `CNC(=O)CSP(=O)(OC)OC` was run?
Its Potency is “inactive”.

For `CCCCc1ccccc1`, which Potency is on record?
The Potency was “inactive”.

Which Potency does the source give for `CCC1CCC(=O)O1` (stereo unspecified) here?
The Potency was “inactive”.

Which Potency does the source give for `COP(=S)(Oc1cc(Cl)c(Br)cc1Cl)c1ccccc1` (stereo unspecified) here?
Its Potency is “inactive”.

How did the Potency turn out when `CCOC(=O)c1cn2nc(OP(=S)(OCC)OCC)cc2nc1C` was run?
The Potency was “inactive”.

With `CC(=O)NC1CCSC1=O` (stereo unspecified) as the compound, how does the Potency read?
The Potency was “inactive”.

Which Potency does the source give for `NCCc1cc(O)c(O)cc1O` here?
The Potency was “inactive”.

For `COc1c2c(cc3c1OCO3)CCN(C)C2`, which Potency is on record?
The Potency was “inactive”.

How did the Potency turn out when `O=C(O)[C@H](O)[C@@H](O)C(=O)O` was run?
The Potency was “inactive”.

With `COCc1cnc(C2=NC(C)(C(C)C)C(=O)N2)c(C(=O)O)c1` (stereo unspecified) as the compound, how does the Potency read?
The Potency was “inactive”.

For `C=CCC1([C@H](C)CCC)C(=O)NC(=O)NC1=O`, which Potency is on record?
Its Potency is “inactive”.

`O=C(N[C@H]1CN2CCC1CC2)c1ccc2c(c1)OCCO2` was tested. Which Potency did it give?
Its Potency is “inactive”.

`CCCCC(CC)COP(=O)(Oc1ccccc1)Oc1ccccc1` (stereo unspecified) was tested. Which Potency did it give?
The Potency was “inactive”.

How did the Potency turn out when `Cc1cc(C(F)(C(F)(F)F)C(F)(F)F)ccc1NC(=O)c1cccc(I)c1C(=O)NC(C)(C)CS(C)(=O)=O` was run?
Its Potency is “inactive”.

`ClCCCCCCCl` was tested. Which Potency did it give?
Its Potency is “inactive”.

With `CC(C)(C)C(=O)C(Oc1ccc(Cl)cc1)n1cncn1` (stereo unspecified) as the compound, how does the Potency read?
Its Potency is “inactive”.

`O.O.O.O=C([O-])[C@H]([O-])[C@@H]([O-])C(=O)[O-].O=C([O-])[C@H]([O-])[C@@H]([O-])C(=O)[O-].[K+].[K+].[Sb+3].[Sb+3]` was tested. Which Potency did it give?
Its Potency is “inactive”.

How did the Potency turn out when `CC(C)(N)Cc1ccc(Cl)cc1` was run?
Its Potency is “inactive”.

Which Potency does the source give for `CCCOc1nn(C(=O)NS(=O)(=O)c2ccccc2C(=O)OC)c(=O)n1C` here?
The Potency was “inactive”.

How did the Potency turn out when `CCC1(C2=NCCN2)Cc2ccccc2O1` (stereo unspecified) was run?
The Potency was “inactive”.

With `Clc1ccc(C2(Cn3cncn3)CC(Br)CO2)c(Cl)c1` (stereo unspecified) as the compound, how does the Potency read?
Its Potency is “inactive”.

With `O=C(NC(=O)c1cc(F)c(F)cc1Cl)Nc1cc(F)ccc1N1CCC(C(=O)O)CC1` as the compound, how does the Potency read?
Its Potency is “inactive”.

For `O=C(O)C(F)(F)C(F)(F)C(F)(F)C(F)(F)C(F)(F)F`, which Potency is on record?
Its Potency is “inactive”.

For `C=CC(=O)OCC`, which Potency is on record?
Its Potency is “inactive”.

Which Potency does the source give for `CCCCOC(C)=O` here?
Its Potency is “inactive”.

How did the Potency turn out when `NNC(N)=O` was run?
Its Potency is “inactive”.

How did the Potency turn out when `O=C1OC(CCN2CCCCC2)OC1(c1ccccc1)c1ccccc1` (stereo unspecified) was run?
Its Potency is “inactive”.

Which Potency does the source give for `CC(C)(C)OC(=O)c1ncn2c1[C@@H]1CCCN1C(=O)c1c(Br)cccc1-2` here?
The Potency was “inactive”.

With `C=CCC1(C(C)CC)C(=O)NC(=O)NC1=O` (stereo unspecified) as the compound, how does the Potency read?
The Potency was “inactive”.

How did the Potency turn out when `CCOP(=S)(OCC)SCS(=O)(=O)CC` was run?
Its Potency is “inactive”.

For `COc1ccc2[nH]cc(CCN(C(C)C)C(C)C)c2c1`, which Potency is on record?
Its Potency is “inactive”.

Which Potency does the source give for `CCOC(=O)NC(C)(C)Cc1ccc(Cl)cc1` here?
Its Potency is “inactive”.

`O=S(=O)(C(Cl)(Cl)Cl)C(Cl)(Cl)Cl` was tested. Which Potency did it give?
Its Potency is “inactive”.

For `CC(C)(C)NC[C@H](O)c1ccc(O)cc1Cl`, which Potency is on record?
Its Potency is 6 nM (active).

Which Potency does the source give for `CC(C)=CCOc1c2occc2cc2ccc(=O)oc12` here?
Its Potency is “inactive”.

How did the Potency turn out when `CC(C)N(CCC(C(N)=O)(c1ccccc1)c1ccccn1)C(C)C` (stereo unspecified) was run?
The Potency was “inactive”.

Which Potency does the source give for `COC(=O)C(c1ccccc1)C1CCCCN1` (stereo unspecified) here?
Its Potency is “inactive”.

`CCC(Cl)CCl` (stereo unspecified) was tested. Which Potency did it give?
Its Potency is “inactive”.

With `O=C(N/N=C/c1ccc([N+](=O)[O-])o1)c1cc([N+](=O)[O-])cc([N+](=O)[O-])c1O` as the compound, how does the Potency read?
The Potency was “inactive”.

Which Potency does the source give for `CC(=O)CN(CC(C)=O)N=O` here?
Its Potency is “inactive”.

How did the Potency turn out when `[CH3][Hg][Cl]` was run?
Its Potency is “inactive”.

With `CCC(=O)C(CCN(C)C)(c1ccccc1)c1ccccc1` as the compound, how does the Potency read?
Its Potency is “inactive”.

With `C1CCC(C2CCCCC2)CC1` as the compound, how does the Potency read?
The Potency was “inactive”.

`N[C@@H]1C[C@H]1c1ccccc1` was tested. Which Potency did it give?
The Potency was “inactive”.

For `Cc1c([N+](=O)[O-])cc2c(c1[N+](=O)[O-])C(C)(C)CC2(C)C`, which Potency is on record?
Its Potency is “inactive”.

`CCN(CC)CCc1c[nH]c2ccccc12` was tested. Which Potency did it give?
Its Potency is “inactive”.
